Rows were chosen to be rich in hits. Some 4.8% of all compounds tested hit in one or more screens of this group.
SMARCA2 activ: SMARCA2 function activation, primary screen. actives 1% (n = 370,000). activation, % at 9.1 µM. AID 652017. MG213 cells, MMTV-luciferase reporter, dexamethasone, overnight; in the data active means activation above about 7.8%;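 further: 0% = vehicle wells and 100% = reference activator wells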
hgDAF-12 ag: agonists of H. glycines DAF-12 nuclear receptor. HEK293 GAL4-hgDAF12 UAS-luciferase reporter, agonist luminescence; normalized to butyrate control. activation, % at 6.8 µM. actives 1.8% (n = 370,000). AID 687014;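 active means activation above a cutoff set at the mean of all screened compounds plus 3 SD, cut at about 10% in these data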;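 further: 0% = DMSO wells and 100% = sodium butyrate wells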
ssDAF12 agonist: activators of S. stercoralis DAF-12 nuclear receptor. HEK293 ssDAF-12/GRIP1 lit1-tk-luc reporter, luminescence; % of 3 µM dafachronic acid response. activation, % at 6.8 µM. actives 1% (n = 370,000). AID 652126;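 active means activation above the mean over all tested compounds plus 3 SD, cut at about 0.9% in these data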;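 further: 0% = DMSO-only wells and 100% = 3 µM delta7-dafachronic acid wells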
DAX1 inh-1: inhibitors of human orphan nuclear receptor DAX1 (NR0B1); P51843; inhibition, % at 6.75 µM; AID 504766; actives 0.99% (n = 340,000); HEK293 Gal4-DAX1 luciferase reporter, luminescence;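 active means inhibition above the mean over all tested compounds plus 3 SD, cut at about 4.2% in these data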;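 further: 0% = DAX1-transfected cells with DMSO and 100% = empty-vector control cells with DMSO; inhibition shows as a rise in luminescence from relieved DAX1 repression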
Target sequence (P51843 207-470 limits assumed): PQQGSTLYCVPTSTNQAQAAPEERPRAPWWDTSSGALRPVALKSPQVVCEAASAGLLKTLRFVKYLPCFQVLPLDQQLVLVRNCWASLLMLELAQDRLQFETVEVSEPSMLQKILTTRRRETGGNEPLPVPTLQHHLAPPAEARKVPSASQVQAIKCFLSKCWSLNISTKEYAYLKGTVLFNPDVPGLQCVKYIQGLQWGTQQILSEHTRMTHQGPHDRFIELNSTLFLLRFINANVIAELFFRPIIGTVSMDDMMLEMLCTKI
DAX1 inh-2: inhibitors of DAX1 repression of SF-1 activated StAR promoter | HEK293T StAR-luciferase reporter, SF-1/DAX-1 repression relief | inhibition, % at 6.8 µM | actives 1.1% (n = 370,000);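 active means inhibition above the mean over all tested compounds plus 3 SD, cut at about 3.6% in these data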;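 further: 0% = DAX-1 cells with DMSO and 100% = cells lacking DAX-1 with DMSO; higher inhibition means more luminescence from relief of DAX-1 repression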
hcDAF12 agonist: H. contortus DAF-12 activation, primary screen; HEK293 hcDAF-12 lit1-tk-luc reporter, luminescence; 0% DMSO, 100% Δ7-dafachronic acid; activation, % at 6.8 µM; actives 1.4% (n = 370,000); AID 652067;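 active means activation above the mean of all tested compounds plus 3 SD, cut at about 5.5% in these data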;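 further: 100% = response to 3 µM Δ7-dafachronic acid high control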
SMARCA2 act conf: SMARCA2 activation, confirmation screen | actives 30% (n = 3,500) | shares compounds with SMARCA2 activ | MG213 cells, MMTV-luciferase with dexamethasone, luminescence, overnight; MG213 cells expressing E1A, Rb sequestered; DMSO wells 0%, reference activator 100% | AID 652260 | activation, % at 9.1 µM;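 active means activation above its plate's cutoff, the mean activation of tested wells plus 3 SD, cut at about 7.9% in these data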
GAL4-VP16 Luc: counter-screen for SMARCA2 activators: GAL4-VP16 luciferase reporter activation; AID 686939; HEK293 GAL4-VP16 pG5luc reporter, luciferase luminescence; scaled: DMSO wells 0%, SAHA wells 100%; actives 41% (n = 3,500); activation, % at 9.1 µM; shares compounds with SMARCA2 activ;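 active means activation above the solvent-only control well mean plus 3 SD, averaged across control plates, cut at about 5.2% in these data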
An asterisk follows results filed as active; · = not tested or not shown.

SMILES	SMARCA2 activ	hgDAF-12 ag	ssDAF12 agonist	DAX1 inh-1	DAX1 inh-2	hcDAF12 agonist	SMARCA2 act conf	GAL4-VP16 Luc
COc1ccccc1C(=O)NCC(=O)N/N=C/c1ccc2c(c1)OCO2	-1.0	-0.8	-0.9	-1.9	-0.1	-0.5	·	·
COc1ccc(S(=O)(=O)N2Cc3ccccc3CC2C(=O)Nc2nccs2)cc1 (stereo unspecified)	9.8*	10.2	-0.4	1.7	1.4	3.4	4.4	2.8
O=C(NNC1CC(=O)N(c2ccc3c(c2)OCCO3)C1=O)c1ccccc1 (stereo unspecified)	8.6*	2.7	-0.9	1.2	0.5	1.4	-1.9	0.7
CC(C)(C)c1ccc2cccc(F)c2n1	9.4*	1.6	-0.7	·	0.4	2.0	-1.3	1.0
Cc1cc(C)nc(Nc2nc(=O)c3ccccc3s2)n1	8.8*	3.9	-1.2	1.6	0.9	0.4	4.1	14.2*
CN(C)C(=O)c1cccc(-c2cnc3c(NC=O)cc(-c4ccccc4Cl)cn23)c1	9.8*	11.6*	-1.0	·	3.3	-1.8	19.5*	3.8
COc1ccc(OC)c(-c2csc(NC(=O)CSCc3c(C)noc3C)n2)c1	1.5	0.6	-1.4	-0.9	-0.1	-2.3	·	·
COC(=O)c1ccc(NCc2cc(O)ccc2O)cc1O	8.5*	-9.1	-1.1	-2.0	-3.9	-2.1	6.1	2.9
CC(C(=O)Nc1ccccc1Sc1ccccc1)N(c1ccccc1)S(C)(=O)=O (stereo unspecified)	-0.4	-4.0	-1.3	-0.3	-1.1	-2.2	·	·
Cc1cccc(Cn2ncc(Cl)c(Cl)c2=O)c1	10.0*	-1.3	-0.9	0.5	-0.9	-1.7	-3.0	-0.1
O=S1(=O)CCC(n2ncc3c2/C(=C/c2ccccc2)CC3)C1 (stereo unspecified)	-0.4	1.7	-1.8	-0.4	-0.6	-0.6	·	·
CC(NC(=O)c1cccc(N(C)C)c1)c1ccc(-n2ccnc2)cc1 (stereo unspecified)	-0.8	0.6	0.2	0.7	-0.1	-0.3	·	·
CCCC[C@H]1C2CC(OC(=O)NCCCc3ccccc3)C(C2)[C@H]2CCCCN21 (stereo partly specified)	11.0*	3.5	-0.9	·	-0.2	-0.5	-0.5	1.1
NC(=O)c1ccccc1OCC(=O)NC12CC3CC(CC(C3)C1)C2	-0.5	2.3	-0.9	1.9	0.2	-1.4	·	·
COC(=O)c1sc(-c2ccccc2)cc1NC(=O)C1CC1	8.9*	-1.7	-0.2	1.2	-1.2	0.0	-4.5	2.1
CCOC(=O)c1ccc(NC(=S)N(CCN(C)C)C(C)c2ccncc2)cc1 (stereo unspecified)	11.3*	-1.1	-1.5	-0.2	-0.5	-1.3	-2.3	-0.8
O=C(CC1(O)C(=O)N(Cc2cccc3ccccc23)c2ccccc21)c1cccnc1 (stereo unspecified)	-2.0	-0.1	-1.1	-1.9	-0.5	-2.2	·	·
O=C(NN1CCOCC1)c1ccc([N+](=O)[O-])cc1	-2.2	4.3	-1.4	0.9	0.2	-0.1	·	·
CC1CCc2c(sc(NC(=O)CSc3nnc(-c4ccccc4)o3)c2C#N)C1 (stereo unspecified)	9.9*	3.8	-0.8	-0.2	0.4	-0.9	-3.3	1.1
N#CCn1cnc2sc(-c3ccccc3)cc2c1=O	9.1*	3.7	-0.7	-1.0	-0.2	0.5	10.8*	1.5
CC(C)(C)CN1C(N)=NC[C@@H]1c1ccccc1	0.2	1.4	-1.1	0.9	-0.2	-1.1	·	·
Cc1cc(=O)nc2c3ccccc3n(CC(=O)NCCCN3CCOCC3)n12	·	·	·	1.3	·	·	·	·
CCCS(=O)(=O)NC(=O)C1(C)CCN(C(=O)c2nc(C)oc2C)C1 (stereo unspecified)	8.0*	3.8	-0.3	·	-0.3	-0.8	0.1	1.0
O=[N+]([O-])c1ccc(N=Nc2ncc[nH]2)cc1	8.0*	-2.2	-1.2	-4.9	-0.8	3.2	-14.3	6.9*
CCNC(=S)NNC(=O)c1ccoc1C	-0.7	1.0	-0.5	0.0	0.2	-2.3	·	·
SMILES	SMARCA2 activ	hgDAF-12 ag	ssDAF12 agonist	DAX1 inh-1	DAX1 inh-2	hcDAF12 agonist	SMARCA2 act conf	GAL4-VP16 Luc
CC(=O)c1ccccc1N(C(=O)Cn1nnc2ccccc21)C(C(=O)NCC1CCCO1)c1ccc(N2CCOCC2)cc1 (stereo unspecified)	-3.4	0.6	-1.6	-0.2	-0.8	0.8	·	·
CCc1nc2ccc(C(=O)N3CCN(C(=O)c4ccco4)CC3)cn2c1N(C=O)Cc1ccc(OC)cc1	-6.2	-2.1	-1.1	·	0.6	-0.7	·	·
O=C(Nc1cccc2nsnc12)c1ccc2c(c1)OCCO2	8.8*	9.6	0.1	0.9	1.9	5.6*	5.4	9.7*
O=c1ccsn1Cc1ccccc1	1.8	-2.1	-1.0	-0.7	0.0	-2.1	·	·
O=c1c(C=NCc2cccnc2)c(C(F)(F)F)[nH]n1-c1nc2ccccc2s1	11.6*	2.9	-0.5	-3.0	2.7	1.3	11.0*	7.5*
COC(=O)[C@]12C[C@H](CC(=O)NCC3CCCCC3)C(=O)N(Cc3ccco3)C1=C[C@H](C1CCCC1)O[C@@H]2C	-3.3	-2.2	-0.1	·	-0.9	-0.8	·	·
Cc1oc(-c2ccccc2F)nc1CS(=O)(=O)CC(=O)N1CCN(c2ccccc2)CC1	-3.3	-4.0	-0.8	-1.5	0.5	-0.9	·	·
Cc1ccc(C(=O)N2CCN(c3ccccn3)CC2)cc1[N+](=O)[O-]	-4.7	-2.7	-2.3	-0.1	-0.2	-1.4	·	·
O=C1Nc2ccccc2S/C1=C/c1cccs1	10.4*	6.5	1.3*	2.5	0.1	4.5	5.0	0.9
CCC(=O)Nc1ccc(C(=O)Nc2ccc3c(c2)OCO3)cc1	1.8	-0.4	-0.7	-0.3	0.3	-2.1	·	·
CCCCN(CC)CCCNC(=O)c1cc2c(=O)n(CC)c3ccccc3c2s1	13.9*	-0.2	-0.6	4.7*	1.1	1.9	3.4	8.1*
O=C(CSc1nnc(-c2ccccc2)c(-c2ccccc2)n1)NCC1CCCO1 (stereo unspecified)	-2.7	-1.6	-0.9	-0.6	-1.1	-2.1	·	·
Clc1ccc(CO/N=C2\CCCc3nonc32)cc1	12.9*	0.7	-1.0	-1.9	-0.3	3.4	8.1*	4.0
O=C(CNC(=O)c1ccco1)OCC(=O)c1ccc(Cl)cc1	-1.9	-0.7	-1.5	-0.8	0.1	-1.2	·	·

Screens: PubChem BioAssay, The Scripps Research Institute Molecular Screening Center
